A selection: hits, their analogues and other compounds. The true share with any hit is near 11%.
USP17 block – inhibitors of human USP17 deubiquitinase | Ubiquitin carboxyl-terminal hydrolase 17-like protein 5 (Homo sapiens), A8MUK1 | purified USP17, Ub-rhodamine cleavage fluorescence, 3 h | inhibition, % at 50 µM | 47,000 compounds, 6.5% hits | AID 1645855, 2021
USP28 inh – inhibitors of human USP28 deubiquitinase; inhibition, % at 25 µM; 47,000 compounds, 3% hits; Ubiquitin carboxyl-terminal hydrolase 28 (Homo sapiens), Q96RU2; purified USP28, Ub-rhodamine cleavage fluorescence, 30 min
Target sequence (Q96RU2 whole entry, looked up): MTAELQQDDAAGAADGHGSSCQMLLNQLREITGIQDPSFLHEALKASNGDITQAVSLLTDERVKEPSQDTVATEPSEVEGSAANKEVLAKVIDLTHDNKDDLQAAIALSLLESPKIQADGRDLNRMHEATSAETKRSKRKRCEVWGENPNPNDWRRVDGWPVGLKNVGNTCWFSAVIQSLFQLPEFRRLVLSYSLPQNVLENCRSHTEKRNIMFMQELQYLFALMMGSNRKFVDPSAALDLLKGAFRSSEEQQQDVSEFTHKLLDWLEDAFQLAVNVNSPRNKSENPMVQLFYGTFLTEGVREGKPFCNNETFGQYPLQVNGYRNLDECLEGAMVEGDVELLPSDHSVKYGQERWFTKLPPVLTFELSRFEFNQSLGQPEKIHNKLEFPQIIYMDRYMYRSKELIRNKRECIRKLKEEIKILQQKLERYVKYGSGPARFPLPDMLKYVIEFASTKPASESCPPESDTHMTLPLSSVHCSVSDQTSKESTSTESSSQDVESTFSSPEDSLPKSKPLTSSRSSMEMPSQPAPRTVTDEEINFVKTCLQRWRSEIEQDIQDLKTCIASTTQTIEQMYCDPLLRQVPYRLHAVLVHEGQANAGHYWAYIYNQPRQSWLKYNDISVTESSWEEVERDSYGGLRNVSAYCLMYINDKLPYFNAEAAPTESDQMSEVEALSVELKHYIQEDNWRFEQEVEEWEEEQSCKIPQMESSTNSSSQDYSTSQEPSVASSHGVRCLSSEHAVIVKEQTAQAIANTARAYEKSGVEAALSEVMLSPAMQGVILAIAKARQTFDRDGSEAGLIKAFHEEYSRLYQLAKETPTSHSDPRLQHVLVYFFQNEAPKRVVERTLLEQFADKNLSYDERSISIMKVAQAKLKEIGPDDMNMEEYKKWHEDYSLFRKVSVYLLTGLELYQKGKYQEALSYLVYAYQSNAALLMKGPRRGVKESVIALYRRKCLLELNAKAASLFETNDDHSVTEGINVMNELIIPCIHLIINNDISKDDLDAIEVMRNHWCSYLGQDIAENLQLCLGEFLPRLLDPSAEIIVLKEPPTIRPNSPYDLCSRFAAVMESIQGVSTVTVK
USP30 inh – inhibitors of human USP30 deubiquitinase; Ubiquitin carboxyl-terminal hydrolase 30 (Homo sapiens), Q70CQ3; purified USP30, Ub-rhodamine cleavage fluorescence; inhibition, % at 25 µM; 47,000 compounds, 5.3% hits
Active calls of the source: *; i = inactive; nt = no result shown. Rule as the data show it: active = inhibition above about 30%; inactive = the rest.

SMILES	USP17 block	USP28 inh	USP30 inh
Cn1cc(C(=O)N2CCN(c3cccc(Cl)c3)CC2)nn1	-7.0	-7.8	-11.3
O=C(c1cncs1)N1CCc2[nH]nc(Nc3ccccc3)c2C1	6.4	8.1	10.8
CC(C)(C)n1ccc2c(cnc3nc(-c4ccncc4)nn32)c1=O	-31.6	-12.1	-40.0
COc1ccc(CCNC(=O)CN2CCN(Cc3cccc(C)c3)C2=O)cc1OC	0.2	1.8	16.3
Cc1cc2c3c([nH]c2cc1S(=O)(=O)N(C)C1CCCCC1)CCCC3=O	48.9*	0.8	-22.7
CCc1cc(=O)n(CC(=O)NCc2ccc3c(c2)OCO3)c(N)n1	8.4	0.1	0.6
Cc1cc(-c2nnc(-c3ccccc3)o2)c(C)o1	-1.0	6.7	-48.6
CC(C)NC(=O)N1CCN(S(=O)(=O)c2ccccc2)CC2(CC(=O)N(C)C2)C1 (configuration not stated)	9.5	8.8	14.3
COc1ccc2c(C)c(CCC(=O)N3CCN(c4ccccc4OC)CC3)c(=O)oc2c1	-3.5	4.5	-19.6
COc1ccc(NC(=O)CSc2cn[nH]n2)cc1	2.2	-1.9	0.9
CC(C)CCn1c(=O)c2ccccc2n2c(CCC(=O)NCC3CCCO3)nnc12 (configuration not stated)	5.3	1.2	1.5
Cc1cc(-c2ccnc3c(C#N)cnn23)c(C)s1	67.2*	4.1	-5.2
O=C(Oc1coc(CSc2ncccn2)cc1=O)c1ccccc1Br	15.2	27.3	-11.2
O=C(CO)c1ccc(O)cc1	2.9	5.4	27.1
O=C(Cc1ccc(Cl)cc1)N1CCN(c2ncnc3c2nnn3Cc2ccccc2)CC1	7.3	12.0	35.1*
O=C(Cn1c(=O)n(Cc2ccco2)c(=O)c2ccc(Cl)cc21)NCC1CCCO1 (configuration not stated)	8.6	14.7	13.6
CCn1nnc2c(NCc3ccc(OC)cc3)ncnc21	5.1	5.4	16.2
Cc1cc(C)c2cc(CN(CCc3ccccc3)C(=O)Nc3ccccc3)c(=O)[nH]c2c1	61.6*	-7.1	-36.1
O=C(CCc1cccnc1)N1CCCC2(CCCN2Cc2ccc(Cl)cc2)C1 (configuration not stated)	-22.9	-3.1	0.5
COc1cccc(OC)c1C(=O)Nc1cccc(-c2ccc(N3CCN(C)CC3)nn2)c1	41.4*	3.9	-12.5
CC(C)Oc1ccc(C(=O)Nc2cccc(S(=O)(=O)N3CCCC3)c2)cc1	19.1	63.0*	25.4
Cc1c(Cl)cccc1NS(=O)(=O)c1ccc(N2CCCCS2(=O)=O)cc1	26.3	4.7	39.9*
CC(Nc1cccc(C(F)(F)F)c1)C(=O)Nc1ccc2c(c1)OCO2 (configuration not stated)	-8.2	-8.7	-38.5
O=C(Nc1ccc2c(c1)OCCCO2)c1cc(=O)[nH]c2ccccc12	46.1*	nt	nt
C[C@@H]1/C=C/CC/C=C/C(=O)[C@H](C)[C@@H]2CC[C@@H](C)[C@@](O)(O2)C(=O)C(=O)N2CCCC[C@H]2C(=O)O[C@H]([C@H](C)C[C@@H]2CC[C@@H](O)[C@H](O)C2)CC1	82.0*	97.4*	92.6*
SMILES	USP17 block	USP28 inh	USP30 inh
CCOc1ccc2c(C)nc(NC3=NCCC(=O)N3)nc2c1	-10.9	-13.8	-9.0
CCOc1ccc2c(c1)c(=O)c(C(=O)c1ccc(C)cc1)cn2CC(=O)Nc1ccc(C)c(C)c1	18.9	nt	nt
Cc1ccc(C(=O)N2CCc3cc(-c4nc(NC(=O)CN5CCCCCC5)sc4C)ccc32)cc1	12.9	4.7	3.5
COCCN1CCS(=O)(=O)c2c(F)c(N3CCCC3)nc(F)c21	10.6	14.4	25.3
Cc1cc(C)c(NC(=O)CS(=O)(=O)c2cn(CC(=O)N3CCC(C)CC3)c3ccccc23)c(C)c1	2.2	6.5	12.5
COc1ccc(CC(=O)Nc2cccc(-c3cn4cccnc4n3)c2)cc1	31.0*	15.3	-285.5
O=C(CSc1nccn1Cc1ccccc1)c1c[nH]c2ccccc12	-36.5	-71.2	-184.2
O=C(NCc1cccc(Cl)c1)c1cc(-c2ccncc2)nc2ccccc12	-14.4	-26.0	-80.7
Cc1cccc(C(=O)Nc2nnc3n2CCCS3)c1	-2.4	26.6	12.9
Cc1cc2c3c([nH]c2cc1S(=O)(=O)N1CCC(C)CC1)CCCC3=O	-24.8	-8.8	-45.7
COc1ccc(CCNC(=O)Cn2c(=O)c3sccc3n(Cc3cc(=O)n4ccccc4n3)c2=O)cc1OC	11.3	0.0	23.6
Cc1c(Cl)cccc1NS(=O)(=O)c1ccc(NC(=O)Nc2ccccc2)cc1	39.4*	3.6	33.7*
COc1ccccc1CCNC(=O)c1cnn2c(C)cc(C)nc12	-7.0	3.7	-2.1
COc1ccc(NC(=O)CSc2nc(-c3ccc4c(c3)OCO4)ccc2C#N)cc1OC	33.2*	14.4	-65.2
O=C(Nc1ccc(S(=O)(=O)c2cccc(C(F)(F)F)c2)cc1)c1ccc(F)cc1	-3.0	13.7	41.2*

High-throughput results from PubChem BioAssay.
